The values that follow come from the supplement of paper PMC9801561.

± gives the standard deviation of the averaged measurements.

The subject of experiment [1] is Escherichia coli Nissle 1917. Kind of experiment: area under OmniLog respiration curve over 48 h (OmniLog units x h); higher = more growth / nutrient utilisation; extreme values may be limits of the assay. The following applies: incubation: 48 h, 37 °C.
For experiment [2], the system named is Escherichia coli Nissle 1917. Kind of experiment: DuctApe activity index of respiration/growth curve (0 no growth to 9 maximum) (index 0-9); higher = more growth / nutrient utilisation, active = 3 or more; extreme values may be limits of the assay. The following applies: incubation: 48 h, 37 °C.
Where [3] appears, read: nutrient role: C-Source, amino acid.
Where [4] appears, read: nutrient role: sole nitrogen source (pyruvate carbon).
Setting [5] is: nutrient role: sole sulfur source (pyruvate carbon).
Setting [6] is: nutrient role: C-Source, carbohydrate.
The mark [7] stands for this setting: nutrient role: C-Source, alcohol.
[8] abbreviates: nutrient role: N-Source, inorganic.
[9] abbreviates: nutrient role: C-Source, carboxylic acid.
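Wherever DuctApe activity index of respiration/growth curve (0 no growth to 9 maximum) is given: biolog PM4 phosphorus and sulfur plates, tetrazolium violet dye reduction read in the OmniLog every 15 min, kinetic curves scored by DuctApe, each plate run in triplicate.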

Turning to `CSCC[C@H](N)C(=O)O` [L-Methionine], the “area under OmniLog respiration curve” value was 33.3 ± 28 in experiment [1] (setting [3]), 4200 ± 940 in experiment [1] (setting [4]) and 6300 ± 150 in experiment [1] (setting [5]). Also, the DuctApe activity index was 0 (inactive) in experiment [2] (setting [3]), 6 (active) in experiment [2] (setting [4]) and 7 (active) in experiment [2] (setting [5]).
As to `C[C@@H](N)C(=O)O` [D-Alanine], the “area under OmniLog respiration curve” value in experiment [1] (setting [3]) came out at 7620 ± 460; in experiment [1] (setting [4]) it was 6690 ± 1200. Besides, the DuctApe activity index in experiment [2] (setting [3]) was 8 (active); in experiment [2] (setting [4]), 7.33 (active).
For `N[C@@H](CO)C(=O)O` [L-Serine] the same measures were 8500 ± 700, 7360 ± 1300, 8.67 (active) and 8 (active).
For `NC(=O)CC[C@H](N)C(=O)O` [L-Glutamine], the entries for the “area under OmniLog respiration curve” value in experiment [1] (setting [3]) and in experiment [1] (setting [4]) were 8360 ± 610 and 8560 ± 1200, respectively. For the same compound, the DuctApe activity index in experiment [2] (setting [3]) and in experiment [2] (setting [4]) was 8.33 (active) each time.
With `O=C1CC[C@@H](C(=O)O)N1` [L-Pyroglutamic acid], the “area under OmniLog respiration curve” value is 6.07 ± 1.2 in experiment [1] (setting [3]) and 4.72 in experiment [1] (setting [4]). In addition, the DuctApe activity index in experiment [2] (setting [3]) and in experiment [2] (setting [4]) was 0 (inactive) throughout.
In the case of `N[C@H](CO)C(=O)O` [D-Serine], the figures for the “area under OmniLog respiration curve” value in experiment [1] (setting [3]) and in experiment [1] (setting [4]) were 9490 ± 1100 and 7130 ± 1200, respectively. For the same compound, the values for the DuctApe activity index in experiment [2] (setting [3]) and in experiment [2] (setting [4]) were 8.67 (active) and 7.67 (active), respectively.
For the compound `NC(=O)[C@H]1O[C@@H](O)[C@H](O)[C@@H](O)[C@@H]1O` [Glucuronamide], the “area under OmniLog respiration curve” value in experiment [1] (nutrient role: C-Source, amide) was 33.5 ± 50; in experiment [1] (setting [4]) it was 2520 ± 1200. Moreover, the DuctApe activity index in experiment [2] (nutrient role: C-Source, amide) was 0.333 (inactive); in experiment [2] (setting [4]), 4.33 (active).
For the compound `C[C@@H](O)[C@H](N)C(=O)O` [L-Threonine], the “area under OmniLog respiration curve” value worked out at 7940 ± 380 in experiment [1] (setting [3]) and 3190 ± 1200 in experiment [1] (setting [4]). The DuctApe activity index in experiment [2] (setting [3]) is 8 (active); in experiment [2] (setting [4]), 5 (active).
Regarding `Nc1ncnc2c1ncn2[C@@H]1O[C@H](CO)[C@@H](O)[C@H]1O` [Adenosine], the “area under OmniLog respiration curve” value in experiment [1] (setting [6]) was determined as 9110 ± 480; in experiment [1] (setting [4]) it was 6810 ± 990. In addition, the DuctApe activity index is 8.67 (active) in experiment [2] (setting [6]) and 7.33 (active) in experiment [2] (setting [4]).
Regarding `O=c1[nH]cnc2c1ncn2[C@@H]1O[C@H](CO)[C@@H](O)[C@H]1O` [Inosine], the “area under OmniLog respiration curve” value stood at 9540 ± 290 in experiment [1] (setting [6]) and 24.8 ± 35 in experiment [1] (setting [4]). In addition, the DuctApe activity index was 9 (active) in experiment [2] (setting [6]) and 0 (inactive) in experiment [2] (setting [4]).
Consider `NCCCCN` [Putrescine], for which the “area under OmniLog respiration curve” value in experiment [1] (nutrient role: C-Source, amine) is 13.7 ± 8.1; in experiment [1] (setting [4]), 31.6 ± 46. The DuctApe activity index in experiment [2] (nutrient role: C-Source, amine) was 0 (inactive); in experiment [2] (setting [4]) it was 0 (inactive).
`CC(O)CO` (stereo not drawn) [1,2-Propanediol]: the “area under OmniLog respiration curve” value in experiment [1] (setting [7]) worked out at 123 ± 100. Also, in experiment [2] (setting [7]), the DuctApe activity index is 1.33 (inactive).
The like results for `NCCO` [2-Aminoethanol] were, in that order, 149 ± 200 and 0 (inactive).
Regarding `O=S(O)(O)=S` [Thiosulfate], the “area under OmniLog respiration curve” value in experiment [1] (setting [5]) was determined as 6770 ± 170. Moreover, in experiment [2] (setting [5]), the DuctApe activity index is 7 (active).
For the compound `CCC(C)N` (stereo not drawn) [sec-Butylamine], the “area under OmniLog respiration curve” value in experiment [1] (nutrient role: C-Source, amine) was 5.72 ± 1.7. In experiment [2] (nutrient role: C-Source, amine), the DuctApe activity index was 0 (inactive).
Turning to `O=NO` [Nitrite], in experiment [1] (setting [8]), the “area under OmniLog respiration curve” value was 122 ± 150. In experiment [2] (setting [8]), the DuctApe activity index was 0.667 (inactive).
On to `O=C1O[C@H]([C@@H](O)CO)[C@@H](O)[C@@H]1O` [L-Galactonic acid-g-Lactone], for which the “area under OmniLog respiration curve” value in experiment [1] (setting [9]) worked out at 10200 ± 640. For the same compound, the DuctApe activity index in experiment [2] (setting [9]) was 9 (active).
